Experimental data taken from PubChem BioAssay AID759 (NMMLSC, 2007).
About 270 (0.14%) of roughly 190,000 compounds were called active. Another 2% or so got no clear call; they are omitted. This is one part of a sample in which actives are shown more often than they occur.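 How the source made its calls: active means GTP binding activity at least 20% away from the 100% baseline, either lowered as inhibitor or raised as activator; inconclusive means flagged as likely green fluorescent, judged across all proteins in the well; inactive means the rest.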

These compounds were tested against GTPase HRas (Homo sapiens) (UniProt P01112) (assay: modulators of GTP binding to HRas wildtype, primary screen, biochemical, bead-based flow cytometry, multiplex (AID 759;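 further: 0% = unlabeled GTP competition control and 100% = no-compound control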)). Details: GST-Ras wt beads, Bodipy-FL-GTP binding, at 10 µM, actives lie on both sides.
Sequence of GTPase HRas (Homo sapiens) (P01112 whole entry, looked up): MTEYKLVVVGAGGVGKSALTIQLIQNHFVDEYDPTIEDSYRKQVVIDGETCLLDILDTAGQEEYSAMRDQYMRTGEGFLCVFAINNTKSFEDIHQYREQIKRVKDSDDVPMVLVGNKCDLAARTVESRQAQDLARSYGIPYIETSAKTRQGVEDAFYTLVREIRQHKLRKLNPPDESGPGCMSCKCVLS
For O=C(NC(=S)Nc1ccc(S(=O)(=O)N2CCOCC2)cc1)c1ccccc1[N+](=O)[O-], the GTP binding activity was 95% (inactive). For C=CCNC(=O)CC12CC3CC(C1)CC(CC(=O)NCC=C)(C3)C2, the GTP binding activity was 99% (inactive). For COc1ccccc1CC(NC(C)=O)C(=O)NC1CCN(C(=O)Nc2ccccc2Cl)CC1 (centres undefined), the GTP binding activity was 101% (inactive). For Cc1ccc(S(=O)(=O)N(C)c2ccc(OCC(=O)NC3=NCCS3)cc2)cc1, the GTP binding activity was 99% (inactive). Cc1cccc(C)c1N1CCN(S(=O)(=O)N2CCCCC2)CC1 was tested, and the GTP binding activity was 96% (inactive). For CN1CCN(C(=O)N2c3ccccc3CCc3ccccc32)CC1, the GTP binding activity was 102% (inactive). For Cn1c(-c2ccc(F)cc2)cnc1SCC(=O)NNC(=O)Cc1ccccc1, the GTP binding activity was 99% (inactive). In the case of COC(=O)C1=C(C)NC(=O)/C1=C/c1ccc(CNS(=O)(=O)c2ccc(C)cc2)o1, the GTP binding activity was 97% (inactive). With Cc1[nH]c2c(C(=O)N3CCCC(CCC(=O)NCc4ccccc4F)C3)cccc2c1C (centres undefined) the GTP binding activity was 106% (inactive). With CCCCn1c(N)c(N(CC)C(=O)/C=C/c2ccco2)c(=O)[nH]c1=O the GTP binding activity was 99% (inactive). For CC(C)(O)C#Cc1ncc(C(F)(F)F)cc1Cl, the GTP binding activity was 98% (inactive). In the case of CCOC(=O)c1sc(NC(=O)c2cc(S(=O)(=O)N3CCOCC3)ccc2C)nc1C, the GTP binding activity was 100% (inactive). With CCC(C)NC(=O)Cn1nc(C(F)(F)F)c2c1CCC2 (centres undefined) the GTP binding activity was 100% (inactive). For CN(C)C(=O)CSc1n[nH]c(-c2ccco2)n1, the GTP binding activity was 94% (inactive). CN(Cc1cc2cc(F)ccc2[nH]1)Cc1nc(-c2cnccn2)no1 was tested, and the GTP binding activity was 98% (inactive). Cc1sc2c(c1C)c(=O)n(-c1ccccc1)c(=O)n2CC(=O)NCC1CCCO1 (centres undefined) was tested, and the GTP binding activity was 98% (inactive). CCSc1nc(C)c(CCOc2cccc(C)c2)c(=O)[nH]1 was tested, and the GTP binding activity was 98% (inactive). For O=C(/C=C\c1cn(-c2ccccc2)nc1-c1cccs1)N1CCOCC1, the GTP binding activity was 103% (inactive). In the case of COc1cc(C(=O)N[C@@H](C)C(=O)NCc2ccco2)cc(OC)c1OC, the GTP binding activity was 98% (inactive). In the case of O=C(c1ccncc1)c1ccc([N+](=O)[O-])cc1, the GTP binding activity was 94% (inactive). CC(=O)c1sc(NC(=O)C2=NN(c3ccccc3)C(=O)CC2)nc1C was tested, and the GTP binding activity was 98% (inactive). Cc1ccc(C(=O)O)cc1NC(=O)c1ccc(Cn2nc(C)c(Cl)c2C)o1 was tested, and the GTP binding activity was 100% (inactive). For CCCSc1nc2[nH]ncc2c(=O)[nH]1, the GTP binding activity was 101% (inactive). For O=C(NCc1nnc(SCC(=O)N2CCC(Cc3ccccc3)CC2)o1)c1ccco1, the GTP binding activity was 98% (inactive). COc1ccc(Cc2nnc(NC(=O)c3cc(OC)c(OC)c(OC)c3)s2)cc1OC was tested, and the GTP binding activity was 94% (inactive). For CCOC(=O)c1ccc(Nc2cc(C)nc3nc(C)nn23)cc1, the GTP binding activity was 98% (inactive). C=CCn1c(COc2ccc(F)cc2)nnc1SCC(=O)Nc1cccc(S(N)(=O)=O)c1 was tested, and the GTP binding activity was 96% (inactive). CCC(CC)NC(=O)CSc1nnc(-c2c[nH]c3ccccc23)o1 was tested, and the GTP binding activity was 92% (inactive). For CCOc1cc(NC(=S)NCc2ccco2)c(OCC)cc1NC(=O)c1ccco1, the GTP binding activity was 98% (inactive). For CCC(=O)/C(=C(/O)c1ccccc1)c1nc2ccccc2[nH]1, the GTP binding activity was 98% (inactive). With O=C(C1CCN(S(=O)(=O)c2ccc(Br)s2)CC1)N1CCN(C2CCCCC2)CC1 the GTP binding activity was 95% (inactive). In the case of Cc1nc(CN2CCN(C(=O)CCc3nnc(Cc4c[nH]c5ccccc45)o3)CC2)cs1, the GTP binding activity was 95% (inactive). In the case of COC(=O)c1cccnc1NC(=S)NC(C)C, the GTP binding activity was 95% (inactive). With COc1ccc(C(=O)NC(Cc2ccc(OC(=O)c3ccc(OC)cc3)cc2)C(=O)O)cc1 (centres undefined) the GTP binding activity was 90% (inactive). CN1CCN(CCCCOc2ccccc2-c2ccccc2)CC1 was tested, and the GTP binding activity was 99% (inactive). O=C(Nc1ccc(N2CCN(C(=O)C3CC3)CC2)cc1)c1cccs1 was tested, and the GTP binding activity was 95% (inactive). In the case of C=CCN(CC=C)S(=O)(=O)c1ccc(C(=O)Nc2nc3c(s2)CCc2ccccc2-3)cc1, the GTP binding activity was 32% (active). In the case of CC(C)OCCCNC(=S)N1CCC(C(=O)c2ccc3c(c2)OCCO3)CC1, the GTP binding activity was 95% (inactive). In the case of Cc1noc(C)c1COc1cccc(C(=O)Nc2cccnc2)c1, the GTP binding activity was 97% (inactive). COC(=O)c1nc(NC(=O)c2ccc(F)cc2)n[nH]1 was tested, and the GTP binding activity was 98% (inactive). For Cc1ccc(Nc2c(F)c(F)c(F)c(F)c2C(=O)O)c(C)c1, the GTP binding activity was 124% [activator] (active). In the case of CCOc1ccc(OCc2cccc(C(=O)N(CC)CC)c2)cc1, the GTP binding activity was 98% (inactive). With CSc1nsc(SC)c1NC(=O)OC1CCCCC1 the GTP binding activity was 39% (active). Cc1cc(/C=N/NC(N)=O)c(C)n1C1CCCCC1 was tested, and the GTP binding activity was 100% (inactive). COc1ccc(NC(=O)c2c(SC)nsc2SC)cc1 was tested, and the GTP binding activity was 101% (inactive). In the case of CN(C)c1ccc(NC(=O)CSc2n[nH]c(-c3ccco3)n2)cc1, the GTP binding activity was 94% (inactive). With Cc1ccc(NC(=S)NC(=O)c2ccc(-c3ccccc3)cc2)c(C)c1 the GTP binding activity was 100% (inactive). In the case of O=c1/c(=C/c2ccc(CNS(=O)(=O)c3ccccc3)o2)sc2n1CCN=2, the GTP binding activity was 78% (active). For CC(=O)Nc1ccc(S(=O)(=O)Oc2ccc(/C=N/N=C3/NC(=O)C(CC(=O)O)S3)cc2)cc1 (centres undefined), the GTP binding activity was 92% (inactive). COC(=O)c1ccc(NC(=O)c2cc(Cl)ccc2OC)cc1 was tested, and the GTP binding activity was 96% (inactive). With CSc1ncccc1C(=O)N1CCCC(CCC(=O)NCc2ccccc2F)C1 (centres undefined) the GTP binding activity was 100% (inactive). For CC(C)(C)n1nc2c(c1NC(=O)c1cc3ccccc3o1)CSC2, the GTP binding activity was 96% (inactive). CCC(C)NC(=O)/C=C/c1ccc(S(=O)(=O)NCc2ccco2)cc1 (centres undefined) was tested, and the GTP binding activity was 99% (inactive). Cc1cccc(NC(=S)Nc2ccc(Cl)c(Cl)c2)c1 was tested, and the GTP binding activity was 95% (inactive). In the case of CC(C)N(C)C(=O)CCc1nnc(CCc2c[nH]c3ccccc23)o1, the GTP binding activity was 93% (inactive). With CC(C)(C)C(=O)N(Cc1ccccc1)c1ccccn1 the GTP binding activity was 95% (inactive). In the case of CCOC(=O)c1nc(Nc2ccc(C(=O)OC)cc2)c2ccccc2n1, the GTP binding activity was 77% (active). With CCOC(=O)c1cnc2c(c(C)nn2CC)c1Cl the GTP binding activity was 96% (inactive). In the case of COc1cc(C(=O)N2C(=O)c3cccc(N)c3C2=O)cc(OC)c1OC, the GTP binding activity was 95% (inactive). COC(=O)c1nn(-c2cccc(Cl)c2)ccc1=O was tested, and the GTP binding activity was 97% (inactive). For CC(=O)C1(C)N(O)C(C)(C)C(c2cccs2)=[N+]1[O-] (centres undefined), the GTP binding activity was 98% (inactive). For Cc1ccc(CSc2nc3[nH]ncc3c(=O)[nH]2)cc1, the GTP binding activity was 78% (active). With S=c1ccc2ccccc2[nH]1 the GTP binding activity was 98% (inactive). For Cc1ccc(CN(Cc2cccnc2)C(=S)Nc2cccc(Cl)c2C)cc1, the GTP binding activity was 95% (inactive). With CNC(=O)C(=O)N/N=C/c1ccccn1 the GTP binding activity was 95% (inactive). For O=C(Nc1ccccc1F)c1ccccc1-c1ccc(C(F)(F)F)cc1, the GTP binding activity was 104% (inactive). For Cc1cc(OC(=O)c2ccccc2)c([N+](=O)[O-])c(=O)[nH]1, the GTP binding activity was 101% (inactive). In the case of O=C(COC(=O)c1cnccn1)Nc1cccc2ccccc12, the GTP binding activity was 96% (inactive). For CN1C(=O)/C(=N/OC(=O)c2ccccc2Br)c2ccccc21, the GTP binding activity was 91% (inactive). With CCNC(=O)CC1C(=O)N(c2ccc(OC)cc2)C(=S)N1CCc1ccncc1 (centres undefined) the GTP binding activity was 98% (inactive). With CCn1c(SCc2cc(=O)n3ccsc3n2)nc2ccccc21 the GTP binding activity was 102% (inactive). With Nc1ncnc(Nc2cccc(Cl)c2Cl)n1 the GTP binding activity was 97% (inactive). COC(=O)c1ccc(/C=N/OCC(=O)Nc2cc(F)ccc2F)cc1 was tested, and the GTP binding activity was 95% (inactive). NC(=O)COc1ccc(C23CC4CC(CC(C4)C2)C3)cc1 was tested, and the GTP binding activity was 95% (inactive). For O=C(O)CC1S/C(=N\N=C/c2ccccc2O)N(c2ccc(O)cc2)C1=O (centres undefined), the GTP binding activity was 97% (inactive). With Cc1ccc(NC(=S)N(CCN(C)C)Cc2cccs2)cc1C the GTP binding activity was 93% (inactive). For CSc1ncccc1C(=O)NC1CCCCCC1, the GTP binding activity was 98% (inactive). In the case of CCCN(CC(=O)Nc1ccc(C(N)=O)cc1)CC(=O)Nc1ccccc1C, the GTP binding activity was 96% (inactive). CC(=O)NC1C(OCc2ccccc2)OC(COC(C)=O)C(OC(C)=O)C1OC(C)=O (centres undefined) was tested, and the GTP binding activity was 102% (inactive). In the case of COc1cccc(C(=O)Nc2cccnc2)c1OC, the GTP binding activity was 98% (inactive). In the case of Cc1cccn2c(CN(C)C3CCCc4ccccc43)c(C(=O)N3CCOCC3)nc12 (centres undefined), the GTP binding activity was 98% (inactive). COc1c(F)c(F)c(C(=O)O)c(Nc2ccccc2C)c1F was tested, and the GTP binding activity was 98% (inactive). With Cc1cc2nc(C(F)(F)F)cc(-c3cccs3)n2n1 the GTP binding activity was 90% (inactive). O=C(O)/C=C/c1cn(-c2ccccc2)nc1-c1cccs1 was tested, and the GTP binding activity was 92% (inactive). CCOCC(=O)Nc1ncc(S(=O)(=O)c2ccc([N+](=O)[O-])cc2)s1 was tested, and the GTP binding activity was 91% (inactive). With CC(=O)c1ccc(N=C2SCCCN2C(=O)C2CCCCC2)cc1 the GTP binding activity was 97% (inactive). With O=C(OCC1O[C@@H](OC(=O)c2cc(O)c(O)c(O)c2)[C@@H](OC(=O)c2cc(O)c(O)c(O)c2)[C@@H](OC(=O)c2cc(O)c(O)c(O)c2)[C@@H]1OC(=O)c1cc(O)c(O)c(O)c1)c1cc(O)c(O)c(O)c1 (some centres undefined) the GTP binding activity was 79% (active). In the case of O=C(NCc1ccc(F)cc1)C(c1ccccc1)N(C(=O)c1csnn1)C1CC1 (centres undefined), the GTP binding activity was 95% (inactive). With COc1cc2nc(CN(C)Cc3ccc(F)cc3)[nH]c(=O)c2cc1OC the GTP binding activity was 97% (inactive). With CCc1ccc(CN(C)Cc2nc(Cc3ccccc3)no2)nc1 the GTP binding activity was 98% (inactive). N#CC1=C(N)Oc2[nH]c(=S)[nH]c(=O)c2C12C(=O)Nc1ccccc12 (centres undefined) was tested, and the GTP binding activity was 96% (inactive). In the case of CCOC(=O)c1cc2c(=O)[nH]c(C(Cl)(Cl)Cl)nc2o1, the GTP binding activity was 100% (inactive). With COc1cc(/C=C2/C(=O)ON=C2C)ccc1OCc1cccc(F)c1 the GTP binding activity was 91% (inactive). With CCOc1ccccc1/C=N/NC(=O)CNC(=O)COc1ccccc1 the GTP binding activity was 97% (inactive). For CCc1ccc(Nc2nnc(SCC(=O)c3ccc4c(c3)NC(=O)CO4)s2)cc1, the GTP binding activity was 99% (inactive). CC(=O)Nc1ccc(NC(=O)COc2ccc(S(=O)(=O)NC(C)c3ccccc3)cc2)cc1 (centres undefined) was tested, and the GTP binding activity was 114% (inactive). With CC(CC(=O)O)CC(=O)NNC(=O)c1cccc(Br)c1 (centres undefined) the GTP binding activity was 95% (inactive). In the case of COc1cc(C(=O)Nc2cc(C(F)(F)F)ccc2-n2cncn2)cc(OC)c1OC, the GTP binding activity was 96% (inactive). For Cc1cccc(NC(=O)CSc2nc3[nH]ncc3c(=O)[nH]2)c1, the GTP binding activity was 97% (inactive).
